DT40 TDP1 CPT = qHTS for Inhibitors of human tyrosyl-DNA phosphodiesterase 1 (TDP1): qHTS in cells in presence of CPT; chicken DT40 Tdp1-/-;hTDP1 cells + 20 nM CPT, ATP luminescence, 48 h; 420,000 tested, 12% active; Potency, µM (titrated, usually from 46.2 µM), inactives show at the highest dose activity change, negative = growth inhibition, usual class: inhibitors; also: potency is read from the fitted curve at half-maximal effect; % is scaled to controls: 0 for no effect and ±100 for the full control effect; nearly all actives have a fitted effect of over 55% in size
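Cell growth measured by CellTiter-Glo luminescence after a minimum 48 h, 37 C compound exposure with 20 nM CPT in Tdp1-knockout DT40 cells stably expressing hTDP1, seeded 400/well; qHTS titration format.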
HepG2 viability = qHTS for Inhibitors of TGF-b: Cytotox Counterscreen | HepG2 CAGA-GFP viability, ATP luminescence, 18 h | Potency, µM (highest dose often 46.1 µM), inactives show at the top dose activity change, negative = cytotoxicity, hits mostly cytotoxic | 410,000 tested, 0.76% active; also: potency is read from the fitted curve at half-maximal effect
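CellTiter-Glo luminescence gave cytotoxicity after 18 hours at 37 degrees C. The cells were HepG2 CAGA-GFP in 1% FBS DMEM, stimulated with 500 pg/mL TGF-beta after compound addition. %Activity was normalised to no-cell wells (complete cell-killing) and DMSO (no toxicity), and curves were fitted and classified.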
IL1B secr inh = qHTS for Inhibitors of Inflammasome Signaling: IL-1-beta AlphaLISA Primary Screen | THP-1 LPS/ATP IL-1B secretion, AlphaLISA, 16 h; stronger effect = lower value | activity change, % at 57.5 µM | 360,000 tested, 4.7% active | AID 743279, 2014; in the data active = activity change below about -50%; inconclusive = mostly about -30% to -49%; also: % is scaled to controls: 0 for no effect and ±100 for the full control effect
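THP-1 cells pretreated 1 hr with compounds (up to 57.5 uM final), then stimulated with LPS (250 ng/mL final) plus ATP (1.25 mM final); secreted IL-1B measured by AlphaLISA after 16 hr, decreased signal indicating inhibition.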
TGFb SMAD3 inh = qHTS for Inhibitors of TGF-b; 410,000 tested, 1.2% active; HepG2 CAGA-GFP TGF-b/SMAD3 reporter, GFP fluorescence, 18 h; TGF-beta stimulated, 500 pg/mL final; Potency, µM (highest dose often 46.1 µM), inactives show top-dose activity, negative = inhibition, usual class: inhibitors; also: potency is read from the fitted curve at half-maximal effect; % is scaled to controls: 0 for no effect and ±100 for the full control effect; nearly all actives have a fitted effect of over 65% in size
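Read-out: total well GFP (ex488/em500-530) summed from mean per-cell fluorescence. Cells: HEPG2 CAGA-GFP, 1% FBS DMEM, 18 h at 37 degrees C with 500 pg/mL final TGF-beta. Unstimulated wells served as the full-inhibition control; stimulated DMSO wells = 0%.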
DT40 TDP1 no CPT = qHTS for Inhibitors of human tyrosyl-DNA phosphodiesterase 1 (TDP1): qHTS in cells in absence of CPT; DT40 Tdp1-/- hTDP1 cells, no CPT, ATP luminescence, 48 h; Potency, µM (highest dose often 46.2 µM), for the others: top-dose activity change, negative = growth inhibition, actives largely listed as inhibitors; 420,000 tested, 15% active; AID 686978, 2013; also: potency is read from the fitted curve at half-maximal effect; % is scaled to controls: 0 for no effect and ±100 for the full control effect; nearly all actives have a fitted effect of over 55% in size
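DT40 Tdp1-/-;hTDP1 cells, no CPT (DMSO vehicle only), 400 cells/well; compounds pin-transferred; ≥48 hr, 37 °C; CellTiter-Glo 30 min RT dark, luminescence read.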
TDP1 block = qHTS Assay for Inhibitors of Tyrosyl-DNA Phosphodiesterase (TDP1) | 350,000 tested, 0.28% active | recombinant TDP1, AlphaScreen DNA substrate cleavage | Potency, µM (series often up to 130 µM), without a hit: at the highest dose activity change, negative = inhibition, hits mostly inhibitors; also: potency is read from the fitted curve at half-maximal effect; % is scaled to controls: 0 for no effect and ±100 for the full control effect; nearly all actives have a fitted effect of over 40% in size
Target sequence (Q9NUW8 whole entry, looked up): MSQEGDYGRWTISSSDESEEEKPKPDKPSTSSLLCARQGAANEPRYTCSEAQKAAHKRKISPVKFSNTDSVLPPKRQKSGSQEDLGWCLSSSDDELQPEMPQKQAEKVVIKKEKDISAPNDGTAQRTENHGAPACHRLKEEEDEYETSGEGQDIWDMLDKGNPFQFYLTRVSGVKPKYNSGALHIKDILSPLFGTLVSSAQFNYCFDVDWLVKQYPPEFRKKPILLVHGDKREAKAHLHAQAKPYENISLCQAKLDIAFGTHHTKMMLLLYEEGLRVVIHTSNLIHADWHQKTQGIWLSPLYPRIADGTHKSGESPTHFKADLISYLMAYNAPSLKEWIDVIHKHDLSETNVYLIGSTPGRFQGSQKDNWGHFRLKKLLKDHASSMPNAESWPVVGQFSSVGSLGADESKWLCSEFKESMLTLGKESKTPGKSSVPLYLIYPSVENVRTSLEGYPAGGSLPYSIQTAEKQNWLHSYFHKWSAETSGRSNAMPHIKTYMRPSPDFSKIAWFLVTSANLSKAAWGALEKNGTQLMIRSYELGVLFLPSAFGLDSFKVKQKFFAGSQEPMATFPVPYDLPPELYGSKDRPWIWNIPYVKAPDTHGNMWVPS
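Here, a 5' biotin and 3' phosphotyrosine-FITC DNA oligonucleotide reports Tdp1 activity: intact substrate bridges AlphaScreen beads, while cleavage leaves a 3' phosphate and drops signal. All incubations at room temperature.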
Active calls of the source: *; [ ] = dose if it differs, or a comment. The list is not random: actives were taken first. Their share in the collection is about 18%. Unless noted, calls follow the shape of the dose curve; as a rule, active = well fitted curve in the direction sought with a large enough effect; inconclusive = small, poorly fitted or top-dose-only effect, or another doubt; inactive = no such curve, though single readings can be large; an effect the other way counts as inactive or inconclusive.

What do the screens show for `O=C(CSc1nncn1-c1ccccc1)Nc1ccc(F)cc1F`?
DT40 TDP1 CPT: 13%; HepG2 viability: -5%; IL1B secr inh: -7; TGFb SMAD3 inh: -21%; DT40 TDP1 no CPT: -1%; TDP1 block: 5%

Results for COCCN(C(=O)c1cccc(N2C(=O)CCC2=O)c1)c1nc(-c2ccc([N+](=O)[O-])cc2)cs1 ?
DT40 TDP1 CPT: inconclusive; HepG2 viability: -11%; IL1B secr inh: -11; TGFb SMAD3 inh: -1%; DT40 TDP1 no CPT: 21µM*; TDP1 block: -3%

How did COc1cc2c(=O)n(Cc3ccccc3)c(=O)n(CC(=O)NCCc3ccccc3)c2cc1OC do in these assays?
DT40 TDP1 CPT: 7.3µM*; HepG2 viability: -1%; IL1B secr inh: 28; TGFb SMAD3 inh: inconclusive; DT40 TDP1 no CPT: 15µM*; TDP1 block: 5%

How did Cc1cccc(OCCc2nnc(N)s2)c1C do in these assays?
DT40 TDP1 CPT: 2%; HepG2 viability: -11%; IL1B secr inh: 22; TGFb SMAD3 inh: 20µM*; DT40 TDP1 no CPT: -22%; TDP1 block: -1%

Results for O=C1CC(c2ccco2)CC2=C1C(c1ccc(O)cc1)n1nc(C(F)(F)F)nc1N2 (configuration not stated) ?
HepG2 viability: -27%; TGFb SMAD3 inh: 1%; TDP1 block: 8%

How did O=c1c(O)c(-c2cccc(O)c2)oc2ccccc12 do in these assays?
DT40 TDP1 CPT: inconclusive; DT40 TDP1 no CPT: inconclusive; TDP1 block: -5%[56.1 µM]

Results for Oc1ccc(F)c(CN2CCN(c3ncc(Cc4ccccc4)cn3)CC2)c1 ?
DT40 TDP1 CPT: inconclusive; IL1B secr inh: 22; DT40 TDP1 no CPT: 26µM*

What do the screens show for `CC1CC(C)(C)CC2(C1)NC(=O)N(CC(=O)OCc1ccc(Br)cc1)C2=O` (configuration not stated)?
DT40 TDP1 CPT: -15%; HepG2 viability: -22%; IL1B secr inh: 14; TGFb SMAD3 inh: -30%; DT40 TDP1 no CPT: -13%; TDP1 block: 1%

How did CCOc1ccc(-n2c(SCC(=O)Nc3cc(C)on3)nnc2-c2c[nH]c3ccccc23)cc1 do in these assays?
DT40 TDP1 CPT: -13%; HepG2 viability: -6%; IL1B secr inh: 25; TGFb SMAD3 inh: 1%; DT40 TDP1 no CPT: -24%; TDP1 block: 6%

What do the screens show for `CCNC(=S)N(CCCO)Cc1cc2cc3c(cc2[nH]c1=O)OCCO3`?
DT40 TDP1 CPT: 21%; HepG2 viability: -14%; IL1B secr inh: -3; TGFb SMAD3 inh: 9%; DT40 TDP1 no CPT: -16%

What do the screens show for `Cc1ccc(C)c(S(=O)(=O)N2CCN(C(=O)c3cc(S(=O)(=O)NCc4ccccc4)ccc3C)CC2)c1`?
DT40 TDP1 CPT: 23µM*; HepG2 viability: -22%; IL1B secr inh: inconclusive; TGFb SMAD3 inh: inconclusive; DT40 TDP1 no CPT: inconclusive; TDP1 block: 1%

What do the screens show for `Cc1cccc(C(=O)N/C(=C\c2ccc(C)o2)C(=O)O)c1`?
DT40 TDP1 CPT: -6%; HepG2 viability: -70%; IL1B secr inh: 16; TGFb SMAD3 inh: 6%; DT40 TDP1 no CPT: -15%; TDP1 block: -4%

How did O=C(N/N=C1\CC(c2ccccc2)Oc2ccccc21)c1ccc(O)cc1 (configuration not stated) do in these assays?
DT40 TDP1 CPT: inconclusive; HepG2 viability: -19%; IL1B secr inh: -22; TGFb SMAD3 inh: -28%; DT40 TDP1 no CPT: inconclusive; TDP1 block: -3%

How did CCOC(=O)c1cc(-c2ccccc2)sc1NC(=O)C(C)N1C(=O)c2ccccc2C1=O (configuration not stated) do in these assays?
DT40 TDP1 CPT: -5%; HepG2 viability: 2%; IL1B secr inh: -53*; TGFb SMAD3 inh: -6%; DT40 TDP1 no CPT: -4%; TDP1 block: 6%

How did COCCn1c(SCC(=O)N2CCc3ccccc3C2)nc2ccccc2c1=O do in these assays?
DT40 TDP1 CPT: 21µM*; HepG2 viability: 0%; IL1B secr inh: -2; TGFb SMAD3 inh: 26%; DT40 TDP1 no CPT: inconclusive; TDP1 block: 5%

How did Cc1nn2c(c1-c1ccc(Cl)cc1)N=C(c1ccco1)CC2c1ccccc1 (configuration not stated) do in these assays?
DT40 TDP1 CPT: 15µM*; HepG2 viability: -10%; IL1B secr inh: inconclusive; TGFb SMAD3 inh: -12%; DT40 TDP1 no CPT: inconclusive; TDP1 block: 9%

Results for CCCCCCSc1ccc([C@H]2N[C@@](C)(C(=O)OC)[C@H]3C(=O)N(C)C(=O)[C@@H]23)cc1 ?
DT40 TDP1 CPT: 21µM*; HepG2 viability: -27%; IL1B secr inh: inconclusive; TGFb SMAD3 inh: inconclusive; DT40 TDP1 no CPT: -76%; TDP1 block: -4%

How did CCn1nc(C)c(CCN(C)C(=O)Nc2cccc(Cl)c2C)c1C do in these assays?
DT40 TDP1 CPT: -24%; HepG2 viability: 0%; TGFb SMAD3 inh: 9%; DT40 TDP1 no CPT: inconclusive; TDP1 block: -4%

How did COc1ccccc1N1CCN(C(=O)c2oc3ccccc3c2NC(=O)C(C)Oc2ccccc2)CC1 (configuration not stated) do in these assays?
DT40 TDP1 CPT: inconclusive; HepG2 viability: -21%; TGFb SMAD3 inh: 7%; DT40 TDP1 no CPT: 16µM*; TDP1 block: 4%

Results for Cc1cccc(CN2CCc3c(OCC(=O)NCc4ccco4)cccc3C2=O)c1 ?
DT40 TDP1 CPT: inconclusive; HepG2 viability: -14%; IL1B secr inh: -2; TGFb SMAD3 inh: inconclusive; DT40 TDP1 no CPT: inconclusive; TDP1 block: -5%

How did CCOC(=O)c1nnn(CC(=O)Nc2cc(F)ccc2F)c1C(=O)OCC do in these assays?
DT40 TDP1 CPT: -11%; HepG2 viability: -1%; IL1B secr inh: -73*; TGFb SMAD3 inh: -7%; DT40 TDP1 no CPT: -16%; TDP1 block: 7%

Results for COc1ccc(OC)c(NC(=O)C2=C(C)C(=O)OC23CCCCCC3)c1 ?
DT40 TDP1 CPT: inconclusive; HepG2 viability: -35%; TGFb SMAD3 inh: 11%; DT40 TDP1 no CPT: inconclusive; TDP1 block: 1%

Results for Cc1ccc2c(c1)C(CCN)C(=O)N2Cc1ccccc1 (configuration not stated) ?
DT40 TDP1 CPT: inconclusive; HepG2 viability: 8%; IL1B secr inh: -7; TGFb SMAD3 inh: 32%; DT40 TDP1 no CPT: 21µM*; TDP1 block: 5%

Results for CC(=O)N1CCc2c(sc3c2c(=O)n(-c2ccc(C)cc2)c(=O)n3CC(=O)Nc2ccccc2)C1 ?
DT40 TDP1 CPT: inconclusive; HepG2 viability: -1%; TGFb SMAD3 inh: 4%; DT40 TDP1 no CPT: 16µM*; TDP1 block: 3%
